Screens (PubChem)
Most compounds without a hit are left out; they make up all but 1.6% or so of the library.
PrPC surface inh = reduces human prion protein on the cell surface; inhibition, % at 13.8 µM; AID 720596; cell surface PrPC, TR-FRET read-out; 0.43% of 370,000 active; P04156; in the data active = inhibition above about 24%; also: 0% = median of the test wells and 100% = reference compound wells
Vc quorum ag = quorum light induction in luxS cqsA deficient V. cholerae | AID 588436 | 0.16% of 350,000 active | V. cholerae BH1578 lux reporter, luminescence, 6 h | activation, % at 18.7 µM; in the data active = activation mostly above about 9.7%, no sharp cut-off; inconclusive = no clear call, values can overlap the other calls; inactive = mostly below about 3.7%
PriA SSB inh = inhibitors of Klebsiella pneumoniae PriA binding to SSB C-terminal tail | AlphaScreen SSBct-PriA binding, biotinylated peptide | inhibition, % at 33 µM | 0.6% of 430,000 active; in the data active = inhibition mostly above about 37%, no sharp cut-off; inactive = mostly below about 20%;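 also: plate controls were negative control peptide for no effect and reference peptide for full effect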
PrP UTR inh = suppresses PrP 5' UTR mRNA reporter expression. cell-based PrP 5' UTR mRNA reporter, plate reader. inhibition, % (test concentration not listed). 0.35% of 340,000 active; in the data active = inhibition above about 52%; also: 0 = median of the neutral control wells
SARS 3CLpro inh = SARS-CoV 3CLpro protease inhibition; inhibition, % at 6 µM; P0C6X7; 0.14% of 290,000 active; recombinant SARS-CoV 3CLpro, quenched FRET peptide cleavage; in the data active = inhibition above about 12%
PfHsp40 rescue = rescue of PfHsp40-mediated yeast toxicity; S. cerevisiae expressing PfHsp40, growth rescue, ATP luminescence; growth rescue, % at 12.5 µM; 0.68% of 340,000 active; AID 504582; in the data active = growth rescue above about 28%, passing the limit was not always enough; inconclusive = no clear call, values can overlap the other calls;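 also: yeast W303a lacking pdr1 and pdr3 grown in galactose medium; growth measured after three days at 30 °C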
PrP 5UTR single = prion 5' UTR mRNA inhibition, cherry-pick retest. AID 504592. 48% of 1,100 active. shares compounds with PrP UTR inh. inhibition, % at 2.5 µM. cell-based prion protein 5' UTR reporter, plate reader; in the data active = inhibition above about 54%; inconclusive = no clear call, values can overlap the other calls
Numbers without * were called inactive; i = inactive; ? = inconclusive; / = not tested or not shown.

SMILES	PrPC surface inh	Vc quorum ag	PriA SSB inh	PrP UTR inh	SARS 3CLpro inh	PfHsp40 rescue	PrP 5UTR single
CCOC(=O)C1CCc2sc(NC(=O)C3CCN(c4ccc(=O)n(C)n4)CC3)nc21 (stereo unspecified)	/	/	-26.0	/	/	/	/
CC(=O)c1ccc2nc(N)sc2c1	/	/	34.9	/	/	/	/
O=C(Nc1ccc(Cl)cc1C(=O)c1ccccc1)c1ccco1	-6.1	-0.3	1.9	-19.8	0.1	1.8	/
CCOc1ccc(OCc2cccc(C(=O)N3CCCC3)c2)cc1	-2.1	-12.1	-15.1	7.1	-5.0	-0.5	/
CN(C)c1ccc(/C=C/c2ccc3ccccc3n2)cc1	/	-0.7	-5.5	84.2*	0.7	-2.1	?
CC(=O)NN1C(=O)c2ccccc2NC1c1ccc([N+](=O)[O-])o1 (stereo unspecified)	-16.2	i	-9.2	60.9*	0.9	0.2	3.7
O=C1CCCN1CCCNC(=S)Nc1ccc(F)cc1	-3.3	-0.5	-2.3	2.1	6.8	-1.0	/
O=C(Nc1ccccc1)c1cnc2n(c1=O)CCS2	-3.0	-0.1	-9.8	56.1*	1.8	-0.2	-38.8
O=C(c1ccc2c3c(cccc13)CC2)C1CCCN(Cc2ccccn2)C1 (stereo unspecified)	-5.5	i	9.5	-12.7	1.0	1.0	/
CC1=C(N2CC2)C(=O)C(CO)=C(N2CC2)C1=O	-38.6	5.6	-20.1	97.7*	/	1.3	97.2*
Cc1cc(Nc2ccc3c(c2)OCO3)c2ccc(C(F)(F)F)cc2n1	/	/	-11.0	/	/	/	/
Cc1cc(C2=NNC(=NC3CC3)SC2)c(C)n1-c1ccccc1	5.0	-0.3	7.3	94.5*	5.2	0.1	94.3*
CCc1cccc2c(C(=O)COC(=O)c3c(C)noc3C)c[nH]c12	4.1	-1.5	-9.8	-21.7	4.9	0.3	/
O=c1[nH]c2cc([N+](=O)[O-])ccc2c2ccc([N+](=O)[O-])cc12	0.9	2.3	2.9	88.2*	/	-0.3	-8.0
O=C(CCn1cnc2ccccc2c1=O)Nc1ccccc1-c1ccc(=O)[nH]n1	/	/	-10.0	/	/	/	/
COc1cccc(CC(=O)N[C@H]2CC(=O)N(C3CC3)C2)c1	/	/	-11.0	/	/	/	/
CCC(C)(C)C1CCc2[nH]nc(C(=O)NC3CCCC3)c2C1 (stereo unspecified)	0.1	0.0	-33.6	-1.0	/	0.1	/
CSc1ccccc1C(=O)OCc1cc(-c2ccc(F)cc2F)on1	/	/	-6.0	/	/	/	/
CC(C)c1nnc(NC(=O)c2cccs2)s1	-10.7	-0.2	-4.3	-49.5	-4.0	0.6	/
O=C(NC1CCCCC1)c1n[nH]c2c1CCCCC2	4.2	-0.6	-5.5	79.5*	/	-2.3	59.2*
O=C(COc1ccc(F)cc1)NCc1nn(C2CCCC2)c(=O)c2ccccc12	/	/	-15.0	/	/	/	/
Cc1ccccc1C(=O)N1CCC(C(=O)Nc2nccs2)CC1	-4.1	-0.9	-3.6	88.0*	2.3	1.6	-16.8
COC(=O)C1C(O)=C(C=Nc2ccc3ccccc3c2)C(=O)CC1(C)C (stereo unspecified)	5.0	-0.5	-4.7	80.4*	-6.2	-0.4	9.1
Cc1oc2c(c1C(=O)O)C(=O)c1ccccc1C2=O	-17.4	-0.2	6.0	-47.7	3.3	-0.6	/
CCC1CCCCN1C(=S)NC(=O)c1ccc(F)c(S(=O)(=O)N2CCOCC2)c1 (stereo unspecified)	4.8	-0.3	-15.8	59.5*	6.1	0.0	4.9
SMILES	PrPC surface inh	Vc quorum ag	PriA SSB inh	PrP UTR inh	SARS 3CLpro inh	PfHsp40 rescue	PrP 5UTR single
CC(C)(C)c1ccc(C(=O)Nc2nc3cc4c(cc3s2)OCCO4)cc1	/	/	-14.0	/	/	/	/
CN(C)Cc1c(O)c(Cl)cc2c3c(c(=O)oc12)CCCC3	-6.8	/	8.3	-12.5	-2.6	2.4	/
COc1ccc(C(=O)NCCCNC(=O)c2cc3ccccc3[nH]2)cc1OC	2.0	i	-6.5	78.2*	-1.0	1.4	-7.6
CC1CCN(c2ccc(-c3cccc(NC(=O)C(F)(F)F)c3)nn2)CC1	2.0	-0.2	-2.8	82.5*	3.2	-1.1	85.5*
COc1cc(CCNC(=O)c2ccccc2NC(=O)C2=C(C)OCCS2)cc(OC)c1OC	3.1	-0.7	-6.8	-6.3	0.8	-0.2	/
Cc1sc(NC(=S)NC(=O)CCc2ccccc2)c(C(N)=O)c1C	14.9	-0.3	1.8	54.5*	2.1	-2.2	81.1*
O=C(C[n+]1ccccc1)N/N=C/c1c(F)cccc1Cl	2.5	-0.8	/	58.6*	-4.2	1.4	-3.5
CCOc1ccc(OCc2cccc(C(=O)O)c2)cc1	3.7	i	-0.3	92.7*	/	-2.1	94.6*
CCCS(=O)(=O)c1cnc(C2COc3ccccc3O2)nc1N (stereo unspecified)	-3.1	0.0	-1.6	85.7*	3.1	-3.2	82.9*
Cc1cc2nc(/C=C/c3cccnc3)[nH]c2cc1C	-0.9	-0.6	-19.8	65.7*	3.1	-0.2	84.2*
COc1ccc(S(=O)(=O)NCC(c2cccnc2)N2CCN(c3ccc(F)cc3)CC2)cc1C (stereo unspecified)	0.3	-0.5	16.5	52.4*	0.1	-0.5	-2.1
O=C(NC(=O)C(F)(F)F)Nc1cccc([N+](=O)[O-])c1	/	/	-11.0	/	/	/	/
Cc1ccc(C(=O)Nc2cc3ccccc3oc2=O)cc1	4.0	-0.1	-6.8	86.3*	-1.3	-1.6	86.2*
COc1cc([C@@H]2c3cc4c(cc3[C@H](O)[C@H]3COC(=O)[C@H]23)OCO4)cc(OC)c1OC	10.8	5.6	-5.4	67.0*	-1.3	0.1	85.5*
CN(C(=O)COC(=O)c1ccc(Cl)nc1)C1CCS(=O)(=O)C1 (stereo unspecified)	-2.4	-0.2	-3.3	67.9*	-1.7	-1.2	-19.6
Cc1ccccc1OCC(=O)Nc1cccc(C(=O)O)c1	0.0	/	2.9	76.0*	-2.0	0.3	77.5*
CC(Oc1ccc(F)cc1)C(O)CCN(C)C (stereo unspecified)	7.7	i	1.8	73.7*	0.0	0.4	-11.7
CC1CCCC(NC(=O)COC(=O)c2ccc(Br)o2)C1C (stereo unspecified)	1.5	i	-2.9	-3.7	/	0.3	/
CCOC(=O)c1sc(=S)n(-c2ccccc2Cl)c1C	-2.6	-0.9	-3.2	-0.4	-5.2	1.9	/
COc1ccc(NC(=O)CN2CCCC[C@H]2c2nc(-c3cccc(F)c3)no2)cc1	/	/	-8.0	/	/	/	/
O=C(Nc1cccc(O)c1)c1cc(-c2ccc3c(c2)OCO3)on1	7.7	-0.4	-7.7	58.2*	-1.0	-1.6	?
CCOc1ccc2c(c1)C(C)=CC(C)(C)N2S(=O)(=O)c1ccc(C)cc1	9.5	i	-7.5	66.0*	3.6	10.5	86.7*
